# Where “and” joins values, the source holds several entries; their conditions need not be identical. Equal entries are not always repeated. Values without a mark were called inactive. Records with an inconclusive call do not appear. Where a call stands in place of a potency, no number is given. Calls of active or inactive are those of the source. Unless noted, the call rests on the fitted dose curve; in most records, active means well fitted curve in the direction sought with a large enough effect; inconclusive means small, poorly fitted or top-dose-only effect, or another doubt; inactive means no such curve, though single readings can be large; an effect the other way counts as inactive or inconclusive.
# Key:
# [1] = biological target: Voltage-gated inwardly rectifying potassium channel KCNH2 (Homo sapiens) (UniProt Q12809); assay: qHTS Assay for Small Molecule Inhibitors of the Human hERG Channel Activity (AID 588834);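 further: lower thallium flux fluorescence means stronger hERG block; nearly all actives have a fitted effect of over 50% in size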; further: potency means the concentration at half of the fitted maximal effect
# Chain of Voltage-gated inwardly rectifying potassium channel KCNH2 (Homo sapiens) (Q12809 whole entry, looked up): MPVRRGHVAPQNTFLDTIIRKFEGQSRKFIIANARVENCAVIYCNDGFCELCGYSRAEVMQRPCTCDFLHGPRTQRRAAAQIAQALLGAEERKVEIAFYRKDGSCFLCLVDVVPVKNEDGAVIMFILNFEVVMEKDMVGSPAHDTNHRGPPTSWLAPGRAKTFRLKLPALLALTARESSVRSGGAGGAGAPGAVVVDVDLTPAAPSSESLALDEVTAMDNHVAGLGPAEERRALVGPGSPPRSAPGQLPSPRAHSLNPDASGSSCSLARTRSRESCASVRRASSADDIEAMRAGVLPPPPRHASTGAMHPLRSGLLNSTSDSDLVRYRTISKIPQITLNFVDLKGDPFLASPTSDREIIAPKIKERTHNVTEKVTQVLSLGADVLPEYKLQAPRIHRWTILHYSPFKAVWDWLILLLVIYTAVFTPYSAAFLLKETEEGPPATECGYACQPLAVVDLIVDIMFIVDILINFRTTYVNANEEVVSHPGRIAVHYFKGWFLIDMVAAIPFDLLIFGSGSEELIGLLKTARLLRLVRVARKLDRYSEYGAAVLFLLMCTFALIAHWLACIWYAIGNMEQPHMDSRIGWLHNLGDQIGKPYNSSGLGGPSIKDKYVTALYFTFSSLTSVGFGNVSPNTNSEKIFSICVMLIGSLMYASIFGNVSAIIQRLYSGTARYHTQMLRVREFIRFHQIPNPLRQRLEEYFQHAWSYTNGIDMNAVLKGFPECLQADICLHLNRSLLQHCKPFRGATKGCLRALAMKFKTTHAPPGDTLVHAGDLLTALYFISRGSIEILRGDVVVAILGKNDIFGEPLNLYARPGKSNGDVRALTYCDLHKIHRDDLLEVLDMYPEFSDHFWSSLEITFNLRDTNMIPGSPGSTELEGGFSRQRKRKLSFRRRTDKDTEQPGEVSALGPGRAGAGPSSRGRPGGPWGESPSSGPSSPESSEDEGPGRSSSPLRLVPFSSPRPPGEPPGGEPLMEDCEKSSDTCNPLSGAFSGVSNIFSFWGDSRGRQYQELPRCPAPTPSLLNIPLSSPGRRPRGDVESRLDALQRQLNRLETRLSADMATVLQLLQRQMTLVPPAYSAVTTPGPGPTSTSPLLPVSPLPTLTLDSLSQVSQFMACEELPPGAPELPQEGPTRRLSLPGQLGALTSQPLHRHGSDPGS
# In short: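 U2OS cells BacMam-transduced with hERG, 2000 cells/well, compound ~10 min at 37 °C before stimulation buffer. FluxOR thallium flux fluorescence read kinetically on FDSS; decrease indicates block; AC50 from Hill fits.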
# [2] = biological target: Luciferin 4-monooxygenase (Photinus pyralis) (UniProt P08659); assay: Biochemical firefly luciferase enzyme assay for NPC (AID 624030);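 further: purified P. pyralis luciferase at 10 nM with luciferin and ATP substrate; series mostly up to about 59 µM; nearly all actives have a fitted effect of over 70% in size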
# Chain of Luciferin 4-monooxygenase (Photinus pyralis) (P08659 whole entry, looked up): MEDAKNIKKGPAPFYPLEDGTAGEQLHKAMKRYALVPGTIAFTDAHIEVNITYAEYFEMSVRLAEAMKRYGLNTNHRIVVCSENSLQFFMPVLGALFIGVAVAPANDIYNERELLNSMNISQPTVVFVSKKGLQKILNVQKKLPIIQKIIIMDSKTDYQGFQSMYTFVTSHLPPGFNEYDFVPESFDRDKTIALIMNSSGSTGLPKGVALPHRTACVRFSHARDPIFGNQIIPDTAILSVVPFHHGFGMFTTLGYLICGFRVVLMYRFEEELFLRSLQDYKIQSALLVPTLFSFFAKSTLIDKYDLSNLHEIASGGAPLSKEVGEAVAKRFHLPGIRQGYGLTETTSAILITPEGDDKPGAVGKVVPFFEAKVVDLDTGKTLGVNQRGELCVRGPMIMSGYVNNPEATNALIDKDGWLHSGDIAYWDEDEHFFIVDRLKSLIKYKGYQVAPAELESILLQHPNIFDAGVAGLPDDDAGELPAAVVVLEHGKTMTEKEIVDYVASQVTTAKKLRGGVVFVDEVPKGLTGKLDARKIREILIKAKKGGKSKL
# In short: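 Direct inhibition of firefly luciferase enzyme (10 nM final, 50 mM Tris Acetate) assessed by luminescence within 5 minutes. Percent activity scaled between DMSO and PTC124 positive control, with concentration-effect curves classified by fit quality and response.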
# [3] = S16 Schwann cell viability assay (CellTiter-Glo assay) (AID 624031);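 further: native untransfected S16 rat Schwann cells; cellular ATP luminescence as a viability measure; series mostly up to about 58 µM; nearly all actives have a fitted effect of over 70% in size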
# In short: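 Concentration-effect curves come from CellTiter-Glo luminescence of S16 rat Schwann cells after 24 h compound exposure. Each reading was normalized to DMSO wells (0%) and wells without cells, and curves were ranked by r2 and response magnitude.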
# [4] = S16 Schwann cell PMP22 intronic element firefly luciferase assay (AID 624032); further: nearly all actives have a fitted effect of over 30% in size; further: potency means the concentration at half of the fitted maximal effect
# In short: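 Luciferase reporter of PMP22 intronic-element expression in stably transfected S16 rat Schwann cells, read by ONE-Glo luminescence after 24 h compound exposure at 37 C. Activity scaled between DMSO (0%) and positive-control PTC124; concentration-effect curves quality-classified.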
# [5] = S16 Schwann cell PMP22 intronic element beta-lactamase assay (AID 624044; calls by dose curve; further: nearly all actives have a fitted effect of over 15% in size)
# In short: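 Rat S16 Schwann cells with beta-Lac driven by a PMP22 intronic element, compound-treated 24 h at 37 °C. LiveBLAzer FRET B/G read: 460 nm normalized to potassium clavulanate vs DMSO; 535 nm FRET as viability; concentration-effect curves classified.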
# [6] = biological target: Glutaminase kidney isoform, mitochondrial (Homo sapiens) (UniProt O94925); assay: qHTS for Inhibitors of Glutaminase (GLS): LOPAC Validation (AID 624146);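 further: glutamate product detected by oxidase and peroxidase coupled Amplex red fluorescence gain; series mostly up to about 46 µM; nearly all actives have a fitted effect of over 60% in size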
# Chain of Glutaminase kidney isoform, mitochondrial (Homo sapiens) (O94925 whole entry, looked up, canonical isoform): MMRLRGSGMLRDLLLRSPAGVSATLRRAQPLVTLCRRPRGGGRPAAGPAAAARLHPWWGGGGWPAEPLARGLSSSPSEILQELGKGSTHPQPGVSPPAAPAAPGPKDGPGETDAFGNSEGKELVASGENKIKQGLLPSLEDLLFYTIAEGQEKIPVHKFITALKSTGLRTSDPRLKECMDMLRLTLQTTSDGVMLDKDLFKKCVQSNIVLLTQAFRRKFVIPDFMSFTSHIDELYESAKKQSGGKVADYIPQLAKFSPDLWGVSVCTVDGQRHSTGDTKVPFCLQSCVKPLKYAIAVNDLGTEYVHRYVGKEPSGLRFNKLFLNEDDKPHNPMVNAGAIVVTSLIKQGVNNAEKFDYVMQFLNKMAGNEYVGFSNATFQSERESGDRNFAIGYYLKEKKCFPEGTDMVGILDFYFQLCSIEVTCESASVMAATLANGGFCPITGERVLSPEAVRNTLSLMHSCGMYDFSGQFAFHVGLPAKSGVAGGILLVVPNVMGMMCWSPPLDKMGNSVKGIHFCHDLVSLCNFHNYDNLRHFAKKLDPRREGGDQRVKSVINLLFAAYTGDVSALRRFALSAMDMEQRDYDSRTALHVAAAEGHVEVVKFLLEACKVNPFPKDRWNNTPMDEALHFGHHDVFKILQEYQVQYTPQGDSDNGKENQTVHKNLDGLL
# In short: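 hKGA in 45 mM KH2PO4 pH 8.2, 0.02% Tween-20 with pin-transferred compounds; 1 mM L-glutamine (stock) plus glutamate oxidase/HRP/Amplex Red coupling added. Fluorescence read initially and after 30 min at RT.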
# [7] = biological target: Glucagon-like peptide 1 receptor (Homo sapiens) (UniProt P43220); assay: qHTS of GLP-1 Receptor Agonists: LOPAC Validation (AID 624148);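 further: luminescence from a luciferase reporter switched on by cAMP; higher luminescence signal means agonism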
# Chain of Glucagon-like peptide 1 receptor (Homo sapiens) (P43220 whole entry, looked up): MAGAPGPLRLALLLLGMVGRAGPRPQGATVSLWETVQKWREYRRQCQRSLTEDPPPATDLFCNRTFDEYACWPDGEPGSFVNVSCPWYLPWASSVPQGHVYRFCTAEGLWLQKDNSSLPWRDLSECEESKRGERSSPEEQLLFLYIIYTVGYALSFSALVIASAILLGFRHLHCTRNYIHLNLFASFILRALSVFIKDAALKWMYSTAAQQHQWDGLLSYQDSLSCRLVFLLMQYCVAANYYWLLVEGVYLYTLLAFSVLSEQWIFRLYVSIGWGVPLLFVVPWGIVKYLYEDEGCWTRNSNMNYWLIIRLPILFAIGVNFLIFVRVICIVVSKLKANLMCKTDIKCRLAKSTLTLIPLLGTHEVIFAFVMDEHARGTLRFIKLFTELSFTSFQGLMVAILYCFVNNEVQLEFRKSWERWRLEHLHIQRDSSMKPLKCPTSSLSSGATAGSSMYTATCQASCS
# In short: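 Agonism scored as increased luciferase luminescence driven by cAMP in HEK293 clones carrying GLP-1R. Cells settled 12 hours, received compound for 4-6 hr at 37 deg C, 5% CO2, and were read after 12 min detection reagent at RT.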
# [8] = qHTS of Nrf2 Activators: LOPAC Validation (AID 624149)
# In short: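 ARE reporter activation measured in AREc32 firefly luciferase cells after 24 hr compound exposure; Steady-Glo luminescence.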
# [9] = biological target: Thyroid hormone receptor beta (Homo sapiens) (UniProt P10828); assay: qHTS assay for small molecule antagonists of thyroid hormone receptor beta signaling (AID 588547; active means well fitted inhibition curve with a large enough effect in the signal ratio, with a control signal flat, not every such curve was filed as active; the % refers to the signal ratio;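 further: cells stimulated with 0.4 nM T3 agonist during compound exposure; series mostly up to about 77 µM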); conditions: TR-UAS-bla HEK293, beta-lactamase ratio, antagonist mode, 18 h
# Chain of Thyroid hormone receptor beta (Homo sapiens) (P10828 whole entry, looked up): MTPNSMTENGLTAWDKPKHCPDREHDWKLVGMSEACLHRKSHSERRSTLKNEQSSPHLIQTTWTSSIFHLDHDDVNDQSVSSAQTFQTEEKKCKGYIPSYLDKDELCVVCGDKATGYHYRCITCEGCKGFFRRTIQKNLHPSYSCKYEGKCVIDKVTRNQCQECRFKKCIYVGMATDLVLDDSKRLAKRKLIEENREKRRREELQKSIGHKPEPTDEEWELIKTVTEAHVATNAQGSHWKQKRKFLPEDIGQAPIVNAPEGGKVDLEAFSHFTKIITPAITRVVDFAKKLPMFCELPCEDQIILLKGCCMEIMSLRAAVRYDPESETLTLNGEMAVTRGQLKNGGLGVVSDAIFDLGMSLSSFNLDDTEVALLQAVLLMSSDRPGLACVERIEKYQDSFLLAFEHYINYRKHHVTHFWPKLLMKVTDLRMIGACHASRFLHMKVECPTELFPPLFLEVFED
# In short: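 Inhibition of T3-driven (0.4nM final) beta-lactamase reporter activity was measured over 0.59 nM to 92 uM compound after 18 h at 37 C. The cells were GripTite HEK293 TR-UAS-bla in charcoal/dextran-stripped serum, with CCF4 ratio read-out and IC50 from Hill fits.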
# [10] = qHTS of Trypanosoma Brucei Inhibitors: LOPAC Validation (AID 624147)
# In short: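 Assay buffer: 50 mM TEA pH 7.2, 100 mM KCl, 10 mM MgCl2, 0.05% BSA, 0.01% Tween-20. Pyruvate kinase from T. brucei plus substrate met compound, then ADP (130 uM final). Luminescence was read post 45 min RT.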
Structure (SMILES),Potency [1],Potency [2],Potency [3],Potency [4],outcome [5],outcome [6],outcome [7],outcome [8],activity change % (negative = inhibition) [9],outcome [10]
CC(=O)Oc1ccccc1C(=O)O,inactive,inactive,inactive,inactive,inactive,inactive,inactive,inactive,,
O=c1[nH]cnc2[nH]ncc12,inactive,inactive,inactive,inactive,,inactive,inactive,inactive,5.35%,
NC(=O)c1cnccn1,inactive,inactive,inactive,inactive,,inactive,inactive,inactive,,inactive
CC(C[N+](C)(C)C)OC(N)=O (centres undefined),inactive,inactive,inactive,inactive,,inactive,inactive,inactive,,
CC(C)(C)NCC(O)c1ccc(O)c(CO)c1 (centres undefined),inactive,inactive,inactive,,,inactive,,,,inactive
Cc1[nH]c(=O)c(C#N)cc1-c1ccncc1,,inactive,inactive,,,inactive,inactive,inactive,-2.81%,
N[C@@H]1CONC1=O,inactive,inactive,inactive,inactive,inactive,inactive,inactive,inactive,,
Cc1[nH]c(=O)c(C#N)cc1-c1ccc2nccn2c1,inactive,inactive,inactive,,,,inactive,inactive,,
NCCc1ccc(O)c(O)c1,inactive,inactive,inactive,8.09 µM (active),inactive,inactive,,inactive,,
O=C1CCC(N2C(=O)c3ccccc3C2=O)C(=O)N1 (centres undefined),inactive,inactive,inactive,inactive,inactive,inactive,inactive,inactive,4.95%,inactive
C#Cc1cccc(Nc2ncnc3cc(OCCOC)c(OCCOC)cc23)c1,inactive,inactive,,inactive,inactive,,,,,
CCCCNc1cc(C(=O)O)cc(S(N)(=O)=O)c1Oc1ccccc1,inactive,inactive,inactive,inactive,inactive,inactive,inactive,inactive,,
NC(N)=NC(=O)c1nc(Cl)c(N)nc1N,inactive,inactive,inactive,inactive,,inactive,inactive,inactive,4.66%,
Cn1cnc([N+](=O)[O-])c1Sc1ncnc2nc[nH]c12,inactive,inactive,inactive,,,inactive,inactive,inactive,18.7%,
Clc1cccc(Cl)c1NC1=NCCN1,inactive,inactive,inactive,inactive,,inactive,inactive,inactive,,inactive
O=NN(CCCl)C(=O)NCCCl,inactive,inactive,inactive,inactive,,inactive,inactive,inactive,11.9%,
COc1ccc2nc(S(=O)Cc3ncc(C)c(OC)c3C)[nH]c2c1 (centres undefined),inactive,,inactive,inactive,inactive,,,,-6.03%,
NC[C@H](O)c1ccc(O)c(O)c1,inactive,inactive,inactive,9.07 µM (active),inactive,inactive,,inactive,13.6%,
CCCC(CCC)C(=O)O,inactive,inactive,inactive,inactive,,inactive,inactive,,-9.25% and 16%,inactive
N#Cc1ccc(C(c2ccc(C#N)cc2)n2cncn2)cc1,inactive,inactive,inactive,inactive,inactive,,,,,

Structure (SMILES),Potency [1],Potency [2],Potency [3],Potency [4],outcome [5],outcome [6],outcome [7],outcome [8],activity change % (negative = inhibition) [9],outcome [10]
Cc1cn[nH]c1,inactive,inactive,inactive,inactive,,inactive,inactive,inactive,,
Nc1ccc(S(=O)(=O)Nc2ccnn2-c2ccccc2)cc1,inactive,inactive,inactive,inactive,inactive,inactive,inactive,inactive,,
CC(C)NCC(O)COc1ccc(COCCOC(C)C)cc1 (centres undefined),inactive,inactive,inactive,inactive,,inactive,inactive,inactive,,
NS(=O)(=O)c1cc2c(cc1Cl)NC=NS2(=O)=O,inactive,inactive,inactive,inactive,inactive,inactive,inactive,inactive,-11.5%,
N=c1nc(N2CCCCC2)cc(N)n1O,inactive,inactive,inactive,inactive,inactive,inactive,inactive,inactive,,inactive
O=C1CCc2cc(OCCCCc3nnnn3C3CCCCC3)ccc2N1,inactive,inactive,inactive,,,inactive,inactive,inactive,,
C[C@]12CCC(=O)C=C1CC[C@@H]1[C@@H]2[C@@H](O)C[C@@]2(C)[C@H]1CC[C@]2(O)C(=O)CO,,,,,,inactive,inactive,inactive,20.5%,
CC(c1cc2ccccc2s1)N(O)C(N)=O (centres undefined),inactive,inactive,inactive,inactive,inactive,,,,,
Nc1nc2[nH]cc(CCc3ccc(C(=O)N[C@@H](CCC(=O)O)C(=O)O)cc3)c2c(=O)[nH]1,inactive,,,,,,,,,
CCCc1nc2c(C)cc(-c3nc4ccccc4n3C)cc2n1Cc1ccc(-c2ccccc2C(=O)O)cc1,inactive,,,,,,,,,
CNC[C@H](O)c1cccc(O)c1,inactive,inactive,inactive,,,inactive,,inactive,16.7%,
Nc1nc2ccc(OC(F)(F)F)cc2s1,,,inactive,inactive,,inactive,inactive,inactive,,
Cc1ccc(N(CC2=NCCN2)c2cccc(O)c2)cc1,,inactive,inactive,inactive,inactive,,inactive,inactive,,inactive
O=C(Nc1nc2ccccc2n1CCN1CCOCC1)c1cccc([N+](=O)[O-])c1,,,,,,inactive,inactive,inactive,,
O=c1n(CCCN2CCN(c3cccc(Cl)c3)CC2)nc2ccccn12,,inactive,inactive,inactive,,inactive,inactive,inactive,,inactive
C1COC(NC(C2CC2)C2CC2)=N1,inactive,inactive,,,,inactive,inactive,inactive,,
CCCc1nn(C)c2c(=O)[nH]c(-c3cc(S(=O)(=O)N4CCN(C)CC4)ccc3OCC)nc12,,inactive,inactive,,inactive,,,,,
CC(C)(Sc1ccc(CCN(CCCCC2CCCCC2)C(=O)NC2CCCCC2)cc1)C(=O)O,inactive,,,,,inactive,inactive,inactive,,

Structure (SMILES),Potency [1],Potency [2],Potency [3],Potency [4],outcome [5],outcome [6],outcome [7],outcome [8],activity change % (negative = inhibition) [9],outcome [10]
NCCCC(N)(C(=O)O)C(F)F (centres undefined),,inactive,inactive,inactive,inactive,inactive,inactive,inactive,,
CCc1ccc(CCOc2ccc(CC3SC(=O)NC3=O)cc2)nc1 (centres undefined),inactive,,inactive,inactive,inactive,,,,,
NNCCc1ccccc1,inactive,,inactive,inactive,,,inactive,inactive,,
Nc1nc2c(ncn2COCCO)c(=O)[nH]1,,inactive,inactive,inactive,,inactive,inactive,inactive,,
CCOC(=O)N1CCC(=C2c3ccc(Cl)cc3CCc3cccnc32)CC1,,inactive,inactive,,inactive,,inactive,inactive,,
Cn1cnc2c(F)c(Nc3ccc(Br)cc3Cl)c(C(=O)NOCCO)cc21,,inactive,,,,,,,,
OC(CN1CCC(Cc2ccc(F)cc2)CC1)c1ccc(Cl)cc1 (centres undefined),0.0178 µM (active),inactive,,inactive,,inactive,inactive,inactive,,inactive
O=C(O)COCCN1CCN(C(c2ccccc2)c2ccc(Cl)cc2)CC1 (centres undefined),,,,,,inactive,inactive,inactive,,
Cc1cc2c(C(C)C)c(O)c(O)c(C=O)c2c(O)c1-c1c(C)cc2c(C(C)C)c(O)c(O)c(C=O)c2c1O,inactive,,,inactive,inactive,inactive,inactive,inactive,,
Cc1c(C)c2c(c(C)c1O)CCC(C)(COc1ccc(CC3SC(=O)NC3=O)cc1)O2 (centres undefined),inactive,,inactive,10.2 µM (active),inactive,,,,,
CCn1cc(C(=O)O)c(=O)c2cc(F)c(N3CCNC(C)C3)c(F)c21 (centres undefined),,,,,,inactive,inactive,inactive,,
CCOC(=O)C1=C[C@]2(CC)CCCN3CCc4c(n1c1ccccc41)[C@@H]32,141 nM (active) and 31.6 nM (active),inactive,,inactive,inactive,inactive,inactive,inactive,,
CC(C)C[C@H](NC(=O)[C@@H](O)[C@H](N)Cc1ccccc1)C(=O)O,,inactive,inactive,inactive,inactive,inactive,inactive,inactive,,
CCOC(=O)C1=C[C@@]2(CC)CCCN3CCc4c(n1c1ccccc41)[C@H]32,,inactive,,,,,,,,
O=C(NOC[C@H](O)CO)c1ccc(F)c(F)c1Nc1ccc(I)cc1F,,inactive,,,,,,,,
Nc1ncnc2nc(-c3ccc(N4CCOCC4)nc3)cc(-c3cccc(Br)c3)c12,,,,,,inactive,,,,inactive
Clc1ccc(Nc2nnc(Cc3ccncc3)c3ccccc23)cc1,,inactive,,20.3 µM (active),inactive,,,,,
Cc1ccccc1C(OCCN(C)C)c1ccccc1 (centres undefined),,inactive,inactive,inactive,,inactive,inactive,inactive,,
CCC(C)N(C)C(=O)c1cc2ccccc2c(-c2ccccc2Cl)n1 (centres undefined),inactive,,,,,inactive,inactive,inactive,,inactive
